The values that follow come from PubChem BioAssay (NCI).

Test systems include NCI-H23 lung; NCI-H322M lung; HOP-62 NSCLC; NCI-H460 lung; HOP-92 NSCLC; NCI-H522 lung; A549/ATCC NSCLC; 786-0 renal; COLO 205 colon; DU-145 prostate; K-562 leukemia; MALME-3M melanoma; MDA-MB-231 breast; RXF 393 renal; SF-268 CNS; SF-295 CNS; SF-539 CNS; UACC-257 melanoma; M14 melanoma; HCT-15 colon.
Assay in all cases: NCI-60 one-dose screen, 48 h (100 = growth as untreated, 0 = no growth, -100 = all killed)
Holding throughout (conditions): 10 µM unless noted

SMILES strings stand for the structures. This is part of a sample that, as a whole, favours compounds with a hit. Of some 83,000 tested, about 20% had one in any assay.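 Growth was measured after 48 h exposure to one concentration of compound in 96-well plates. Values under 10 count as active.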 A number with no mark means an inactive call. Calls of active or inactive are those of the source.

Turning to `CC[C@H](C)[C@@H](C(=O)OC)n1cc(CNC(=O)[C@@H](Cc2ccccc2)NC(=O)OCc2ccccc2)nn1`, the growth is 104% in the assay with NCI-H23 lung; 95.5% in the assay with NCI-H322M lung; 103% in the assay on HOP-62 NSCLC; 104% with NCI-H460 lung; 96.4% with HOP-92 NSCLC; 87.4% with NCI-H522 lung. The growth in the assay on A549/ATCC NSCLC is 87.2%; in the assay on 786-0 renal it was 106%; in the assay on COLO 205 colon it was 122%; with DU-145 prostate, 104%; with K-562 leukemia it was 95.9%; in the assay with MALME-3M melanoma, 100%. Also, the growth is 101% in the assay on MDA-MB-231 breast; 104% in the assay on RXF 393 renal; 93.8% in the assay on SF-268 CNS; 99.4% in the assay on SF-295 CNS; 104% with SF-539 CNS; 95.8% with UACC-257 melanoma. Further, the results for the growth with M14 melanoma and in the assay on HCT-15 colon were 109% and 97.5%, respectively.
On to `CCC1=C[C@@H]2CN(C1)Cc1c([nH]c3ccccc13)[C@@](C(=O)OC)(c1cc3c(cc1OC)N(C)[C@H]1[C@@](O)(C(=O)OC)[C@H](OC(C)=O)[C@]4(CC)[C@@H]5C[C@@H]5CN5CC[C@]31[C@@H]54)C2`, for which the growth is 5.89% (active) in the assay on NCI-H23 lung; 49.3% with NCI-H322M lung; 17.4% in the assay on HOP-62 NSCLC; 0.48% (active) with NCI-H460 lung; 21.2% with HOP-92 NSCLC; -14.5% (active) in the assay on NCI-H522 lung. The growth with A549/ATCC NSCLC was 13.9%; with 786-0 renal, 11.2%; in the assay with COLO 205 colon it was -86% (active); in the assay on DU-145 prostate, -17.9% (active); with K-562 leukemia, -10% (active); in the assay with MALME-3M melanoma, -63.9% (active). The growth is -45.4% (active) in the assay on MDA-MB-231 breast; 29.5% with RXF 393 renal; 8.9% (active) in the assay with SF-268 CNS; 20.1% with SF-295 CNS; -17.5% (active) with SF-539 CNS; 32.8% with UACC-257 melanoma. The growth was -22.3% (active) in the assay with M14 melanoma and 13.4% in the assay on HCT-15 colon.
Regarding `COC(=O)/C(CCC=C(C)C)=C1\[C@@H](OC(C)=O)C[C@@]2(C)[C@H]1C[C@@H](O)[C@H]1[C@@]3(C)CC[C@H](NCc4ccccc4)[C@@H](C)[C@@H]3CC[C@@]12C`, the growth with NCI-H23 lung is 81.4%; in the assay on NCI-H322M lung, 91.5%; with HOP-62 NSCLC, 84%; with NCI-H460 lung, 45.1%; in the assay with HOP-92 NSCLC, 48.8%; in the assay with NCI-H522 lung it was 80%. The growth in the assay with A549/ATCC NSCLC was 59%; in the assay with 786-0 renal it was 55.4%; with COLO 205 colon it was 50%; with DU-145 prostate, 74.8%; with K-562 leukemia, 11%; in the assay on MALME-3M melanoma, 68%. Moreover, the growth in the assay on MDA-MB-231 breast is 63.6%; with RXF 393 renal, 49.6%; with SF-268 CNS it was 64.1%; in the assay on SF-295 CNS it was 85.7%; with SF-539 CNS, 70%; in the assay with UACC-257 melanoma it was 75.4%. For the same molecule, the growth is 49.8% with M14 melanoma and 31% in the assay with HCT-15 colon.
As to `CN(C)CCCNCc1ccc(-c2ccc(F)c(Cl)c2)o1`, the growth was 77.1% in the assay with NCI-H23 lung; 65% in the assay on NCI-H322M lung; 19.2% with HOP-62 NSCLC; -58.4% (active) in the assay on NCI-H460 lung; 35.7% in the assay with HOP-92 NSCLC; 19.5% with NCI-H522 lung. Also, the growth in the assay on A549/ATCC NSCLC was -50.5% (active); in the assay with 786-0 renal it was 49.6%; in the assay with COLO 205 colon it was -90% (active); in the assay with DU-145 prostate, 19.7%; in the assay with K-562 leukemia it was -19% (active); with MALME-3M melanoma it was -57.7% (active). The growth with MDA-MB-231 breast is 13.4%; with RXF 393 renal, 16%; in the assay on SF-268 CNS, 53.3%; with SF-295 CNS, -18.3% (active); with SF-539 CNS it was 60.8%; in the assay on UACC-257 melanoma, -5.97% (active). For the same molecule, the figures for the growth in the assay with M14 melanoma and with HCT-15 colon were -80.9% (active) and 1.01% (active), respectively.
In the case of `O=C1/C(=C/c2ccc(O)cc2)COc2ccc(O)c(O)c21`, the growth in the assay on NCI-H23 lung was 35.9%; in the assay with NCI-H322M lung, 79%; in the assay on HOP-62 NSCLC, 51.5%; with NCI-H460 lung, 8.73% (active); in the assay on HOP-92 NSCLC, 52.7%; in the assay with NCI-H522 lung, -47.7% (active). The growth in the assay on A549/ATCC NSCLC is 34.5%; in the assay with 786-0 renal, 25.4%; in the assay on COLO 205 colon, 91.8%; in the assay on DU-145 prostate, 17%; in the assay on K-562 leukemia, 4.59% (active); in the assay on MALME-3M melanoma, -6.72% (active). Moreover, the growth with MDA-MB-231 breast was 20.2%; with RXF 393 renal it was 9.98% (active); in the assay on SF-268 CNS, 24.5%; with SF-295 CNS, 95.6%; with SF-539 CNS, -13.7% (active); in the assay on UACC-257 melanoma it was 63.2%. For the same molecule, the growth is 64.7% with M14 melanoma and -29.3% (active) with HCT-15 colon.
Consider `Cc1cc(Br)c(N)c(Br)c1`, for which the growth was 97% in the assay with NCI-H23 lung; 105% in the assay on NCI-H322M lung; 87.9% in the assay with HOP-62 NSCLC; 104% in the assay on NCI-H460 lung; 106% in the assay with HOP-92 NSCLC; 86.3% with NCI-H522 lung. In addition, the growth with A549/ATCC NSCLC was 73.3%; with 786-0 renal, 93.3%; in the assay on COLO 205 colon it was 106%; in the assay on DU-145 prostate, 108%; in the assay with K-562 leukemia, 90%; in the assay on MALME-3M melanoma, 104%. The growth was 103% in the assay with MDA-MB-231 breast; 106% in the assay with RXF 393 renal; 106% with SF-268 CNS; 95.9% with SF-295 CNS; 95.5% with SF-539 CNS; 77.5% in the assay with UACC-257 melanoma. In addition, the figures for the growth with M14 melanoma and in the assay on HCT-15 colon were 89.3% and 96.1%, respectively.
As for `COc1ccc(Br)c(/C=C2\SC(=Nc3ccc(O)cc3)NC2=O)c1`, the growth is 92.1% with NCI-H23 lung; 99.8% in the assay with NCI-H322M lung; 96.2% in the assay on HOP-62 NSCLC; 102% with NCI-H460 lung; 83.2% in the assay with HOP-92 NSCLC; 77.2% with NCI-H522 lung. The growth in the assay with A549/ATCC NSCLC was 87.2%; in the assay on 786-0 renal it was 82.8%; in the assay on COLO 205 colon, 102%; in the assay on DU-145 prostate it was 98.1%; with K-562 leukemia, 84.4%; in the assay with MALME-3M melanoma it was 89.6%. The growth with MDA-MB-231 breast was 108%; with RXF 393 renal it was 83.7%; with SF-268 CNS, 74%; in the assay on SF-295 CNS, 98.3%; with SF-539 CNS it was 85.4%; with UACC-257 melanoma, 102%. In addition, the growth is 97.8% in the assay with M14 melanoma and 79.3% in the assay with HCT-15 colon.
